Screening results as filed in PubChem BioAssay.
CYP2C9 inhib – inhibitors of human CYP2C9; inhibition, % at 5 µM; 96,000 tested, 20% active; CYP2C9 Supersomes, luciferin-H conversion, luminescence;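 active means blocking of liver enzyme CYP2C9 beyond about 50% at 5 µM, limit read from the data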
Target sequence (P11712 whole entry, looked up): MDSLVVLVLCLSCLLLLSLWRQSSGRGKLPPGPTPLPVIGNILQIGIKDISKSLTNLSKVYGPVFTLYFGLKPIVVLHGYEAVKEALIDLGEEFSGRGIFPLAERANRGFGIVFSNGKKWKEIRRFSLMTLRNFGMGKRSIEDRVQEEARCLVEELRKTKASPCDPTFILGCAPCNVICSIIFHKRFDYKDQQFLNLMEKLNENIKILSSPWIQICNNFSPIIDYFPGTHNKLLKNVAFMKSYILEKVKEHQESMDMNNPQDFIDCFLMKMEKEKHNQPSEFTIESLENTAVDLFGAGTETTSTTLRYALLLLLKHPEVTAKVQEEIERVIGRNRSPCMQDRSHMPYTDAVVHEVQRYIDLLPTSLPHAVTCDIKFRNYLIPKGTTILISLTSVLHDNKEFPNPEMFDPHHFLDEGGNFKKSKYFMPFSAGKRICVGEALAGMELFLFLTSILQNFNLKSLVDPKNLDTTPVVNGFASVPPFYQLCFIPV
PLAP act – activates human placental alkaline phosphatase. activation fold at 20 µM. purified PLAP enzyme, luminescent substrate read-out; active compounds read high. 96,000 tested, 1.2% active. P05187; in the data active means activation fold above about 2
CYP2C19 inhib – blocks human cytochrome P450 2C19. CYP2C19 Supersomes, luciferin-H EGE luminescence, 30 min. inhibition, % at 5 µM. 96,000 tested, 21% active. AID 778;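 active means CYP2C19 inhibition above a set limit at 5 µM in the primary screen, cut at about 50% in these data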
CYP2C19 activ – increases human CYP2C19 enzyme activity; P33261; recombinant CYP2C19, luciferin-H EGE luminescence; active compounds read high; 0 = fully inhibited enzyme, 1 = untreated enzyme; activation factor at 5 µM; 96,000 tested, under 10 active;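 active means activation factor of at least 2 at 5 µM in the primary screen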
CYP2C9 act – increases human cytochrome P450 2C9 activity | 96,000 tested, 1.4% active | recombinant CYP2C9, luciferin-H conversion, luminescence; active compounds read high; factor 1 = untreated enzyme, 0 = blocked | AID 1024 | P11712 | activation factor at 5 µM;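 active means activation factor of 2 or more for CYP2C9 at a 5 µM dose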
Of the large screens only hits and unclear results are named; the others gave an inactive call. Compounds with a hit are over-represented: about 31% of the library has one in this group of screens.

CC(C)(Oc1ccc(Br)cc1)C(=O)N1CCc2ccccc21	none
Cc1cc(SCNC(=O)c2ccccc2)ncn1	none
CCOC(=O)c1cc2sccc2n1CCCN1C(=O)c2ccccc2C1=O	CYP2C9 inhib 69
CCOc1ccc(NC(=O)CSc2nc3c(c(=O)n2C)SC(C)C3)cc1 (configuration not stated)	none
COc1cc(S(=O)(=O)N2CCCCC2)ccc1NC(C)=O	none
Cc1cccc(NC(=O)C2CCCN(S(=O)(=O)c3cccc4cccnc34)C2)c1 (configuration not stated)	CYP2C19 inhib 80.9
COC(=O)c1ccc(=O)n(-c2ccc(OC)cc2)c1	none
CN1CCN(c2nc3c(c(=O)n(C)c(=O)n3C)n2Cc2cccc3ccccc23)CC1	none
CNC(=O)c1ccc(-c2sc3nc(N4CCOCC4)c4c(c3c2N)CCCC4)o1	CYP2C9 inhib 94.2, CYP2C19 inhib 91.9
CC(C)CCOc1ccc(C(=O)NCCC(=O)N2CCOCC2)cc1	none
CCN(CC)S(=O)(=O)c1ccc(C(=O)N2CCN=C2SCc2cccnc2)cc1	none
COC(=O)c1cc2ccsc2n1Cc1nc(-c2cccc(Cl)c2)oc1C	CYP2C9 inhib 99, CYP2C19 inhib 52
COc1cc(CCNC(=O)c2cnn3ccccc23)cc(OC)c1OC	none
COc1cccc(OCC(O)CN2CCOCC2)c1 (configuration not stated)	none
c1csc(Cc2nn3c(-c4ccncc4)nnc3s2)c1	CYP2C9 inhib 80, CYP2C19 inhib 98
COc1ccc(Nc2nc(-c3sc(N)nc3C)cs2)cc1	CYP2C9 inhib 80, CYP2C19 inhib 78
CC1CCCCC1NC(=O)c1cn(C)c2ccc(S(=O)(=O)N3CCCC3)cc2c1=O (configuration not stated)	none
Cc1ccc(C(CC(=O)N2CCCC2)c2ccccc2)c(O)c1C (configuration not stated)	CYP2C9 inhib 96, CYP2C19 inhib 96
CCCCOc1ccc(OCCNS(=O)(=O)N(C)C)cc1	CYP2C19 inhib 54
O=C(c1cccn2c(=O)c3cc(Cl)ccc3nc12)N1CCN(Cc2ccc3c(c2)OCO3)CC1	CYP2C9 inhib 97.1, CYP2C19 inhib 87.6
O=C(O)C1CCCN1S(=O)(=O)c1ccc2[nH]c(=O)c(=O)[nH]c2c1 (configuration not stated)	none
Cc1cc2cc3c(cc2nc1SCC(=O)Nc1nc(C)c(C)s1)OCO3	none
O=Nc1c(O)n(Cc2cccc(Cl)c2)c2ccccc12	CYP2C9 inhib 74, CYP2C19 inhib 56
CCCCNS(=O)(=O)c1ccc2nc(SCC(=O)Nc3sccc3C#N)[nH]c2c1	CYP2C9 inhib 97.4, CYP2C19 inhib 68.6
CCOc1ccccc1C1C(C#N)=C(N)Oc2cc(N)ccc21 (configuration not stated)	CYP2C9 inhib 70, CYP2C19 inhib 76
CC(C(=O)O)n1c(C(F)(F)F)nc2ccccc21 (configuration not stated)	none
O=C(O)c1ccc(-n2c(-c3ccc(Br)cc3)n[nH]c2=S)cc1	none
Cc1cc(C)cc(NC(=O)CN(C)S(=O)(=O)c2cccc3nsnc23)c1	CYP2C9 inhib 54.5
COc1ccc(C(=O)Nn2c(SCC(=O)NCc3ccccc3)nc3ccccc3c2=O)cc1	CYP2C9 inhib 74.1
CNc1nc(SCc2ccccc2)nc(N2CCOCC2)n1	CYP2C19 inhib 68.6
O=C1CCC(C(=O)N(Cc2ccco2)C2(C(=O)NC3CCCC3)CCCCC2)N1 (configuration not stated)	none
CC(C)C(OC(=O)c1cccs1)C(=O)NCc1cccs1 (configuration not stated)	CYP2C9 inhib 65.5, CYP2C19 inhib 91.4
N=c1n(CCN2CCOCC2)c2ccccc2n1Cc1ccccc1Br	none
Cc1ccc(OCc2ccoc2C(=O)O)cc1C	none
CC(=O)Nc1ccc(C(=O)N2CCCC2)cc1	none
Cc1noc(NS(=O)(=O)c2ccc(NC(=O)CS(=O)(=O)c3ccccc3)cc2)c1C	CYP2C9 inhib 53.7
Cc1nc2ncnn2c(C)c1CCC(=O)Oc1ccccc1	none
S=C(Nc1ccccc1)Nc1cc(Cl)ccc1Oc1ccccc1	CYP2C9 inhib 95, CYP2C19 inhib 96
COc1cccc(C(C#N)N2CCOCC2)c1 (configuration not stated)	CYP2C19 inhib 77.7
Fc1ccc(C2C3=C(Nc4ncnn42)c2ccccc2OC3c2ccncc2)cc1 (configuration not stated)	CYP2C9 inhib 77, CYP2C19 inhib 93
Cc1cccc(NC(=O)CN(C)S(=O)(=O)c2cccc3nsnc23)c1C	CYP2C19 inhib 60.0
COc1cccc(-c2cc(C(=O)Nc3cccnc3)no2)c1	none
CC(C)OC(=O)N(C)c1ccc(C(O)(C(F)(F)F)C(F)(F)F)cc1	CYP2C9 inhib 75.2, CYP2C19 inhib 85.1
Oc1cccc(Nc2nc(NCC3CCCO3)c3ccccc3n2)c1 (configuration not stated)	CYP2C9 inhib 60, CYP2C19 inhib 51
Cc1ccc2c(c1)c(C)c(C)n2CC(O)Cn1nnc2ccccc21 (configuration not stated)	CYP2C9 inhib 63.5
CCC(=NC(C)c1ccccc1)c1c(O)n(C)c(=O)n(C)c1=O (configuration not stated)	CYP2C9 inhib 56, CYP2C19 inhib 68
COC(=O)c1ccc(OCC2c3cc(OC)c(OC)cc3CCN2C(=O)C2CC2)cc1 (configuration not stated)	CYP2C19 inhib 71
CSc1ccccc1NC(=O)CSCc1ccc(Br)cc1	none
COc1cc(NC(=O)Cc2cccs2)ccc1-n1cnnn1	CYP2C19 inhib 52.8
O=C(Nc1nnc(C23CC4CC(CC(C4)C2)C3)s1)c1ccc(N2C(=O)CCC2=O)cc1	none
CC1=C(C#N)C(c2ccoc2)C(C(=O)OCc2ccccc2)=C(N)S1 (configuration not stated)	CYP2C9 inhib 100.0, CYP2C19 inhib 98.3
O=C(Cn1cnc2ccccc2c1=O)OCCCCN1C(=O)c2ccccc2C1=O	none
COc1cc(C=C(C(C)=O)C(C)=O)ccc1O	none
Cc1nnc(SCCN2C(=O)c3ccccc3C2=O)[nH]c1=O	none
CCc1nnc(NC(=O)CSc2nnc(CSc3nc(C)cc(C)n3)o2)s1	none
COc1ccc(-c2c(C)n([O-])c(C)c(-c3ccccc3)[n+]2=O)cc1OC	none
COC(=O)C(C)Sc1nc2c(c(=O)[nH]c(=O)n2C)n1CCCc1ccccc1 (configuration not stated)	none
CCCCC1CC(/C(C)=N/NC(N)=O)OC1=O (configuration not stated)	none
CC(=O)C1=C(O)C(=O)N(CCNCCO)C1c1ccccc1 (configuration not stated)	none
COc1ccccc1NC(=O)C12CC3CC(C1)CC(c1ccc(C)cc1)(C3)C2	CYP2C19 inhib 57
O=C(OCC(=O)N1CCN(C(=O)c2ccco2)CC1)c1sc2ccccc2c1Cl	none
COc1ccc(C(CNC(=O)COc2ccccc2C#N)N2CCOCC2)cc1 (configuration not stated)	CYP2C9 inhib 60
COc1cc(OC)cc(C(=O)NCC(=O)N2CCCCC2)c1	none
N#C/C(C(=O)Oc1ccccc1)=C1\C=Cc2ccccc2N1	none
